{
  "source": "PubChem BioAssay (NCATS)",
  "key": {"[1]": {"target": "Cytochrome P450 3A4 (Homo sapiens) (UniProt P08684)", "sequence (P08684 whole entry, looked up)": "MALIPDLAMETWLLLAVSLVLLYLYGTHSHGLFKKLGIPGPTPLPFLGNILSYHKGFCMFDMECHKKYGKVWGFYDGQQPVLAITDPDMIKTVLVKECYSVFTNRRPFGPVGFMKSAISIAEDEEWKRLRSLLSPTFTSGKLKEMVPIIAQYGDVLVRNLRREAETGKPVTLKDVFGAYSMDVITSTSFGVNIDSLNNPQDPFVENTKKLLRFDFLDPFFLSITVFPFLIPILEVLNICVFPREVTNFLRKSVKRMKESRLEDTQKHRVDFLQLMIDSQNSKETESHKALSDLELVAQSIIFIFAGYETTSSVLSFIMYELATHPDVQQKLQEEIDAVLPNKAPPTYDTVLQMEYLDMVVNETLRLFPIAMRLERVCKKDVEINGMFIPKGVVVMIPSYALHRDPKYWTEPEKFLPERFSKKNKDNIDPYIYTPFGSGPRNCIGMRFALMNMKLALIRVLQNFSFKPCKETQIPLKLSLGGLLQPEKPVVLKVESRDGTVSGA", "assay": "qHTS Assay for Activators of Cytochrome P450 3A4 (AID 885); note: nearly all actives have a fitted effect of over 65% in size", "procedure,_shortened": "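Luminescent readout of luciferin formed from 25 uM Luciferin-PPXE (KM level) by 20 nM CYP3A4 in 200 mM KPO4, with 60 min NADPH-driven reaction at room temperature after 10 min compound exposure. Ketoconazole (57 uM) defined 100% inhibition.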"}, "[2]": {"target": "Cytochrome P450 2D6 (Homo sapiens) (UniProt P10635)", "sequence (P10635 whole entry, looked up)": "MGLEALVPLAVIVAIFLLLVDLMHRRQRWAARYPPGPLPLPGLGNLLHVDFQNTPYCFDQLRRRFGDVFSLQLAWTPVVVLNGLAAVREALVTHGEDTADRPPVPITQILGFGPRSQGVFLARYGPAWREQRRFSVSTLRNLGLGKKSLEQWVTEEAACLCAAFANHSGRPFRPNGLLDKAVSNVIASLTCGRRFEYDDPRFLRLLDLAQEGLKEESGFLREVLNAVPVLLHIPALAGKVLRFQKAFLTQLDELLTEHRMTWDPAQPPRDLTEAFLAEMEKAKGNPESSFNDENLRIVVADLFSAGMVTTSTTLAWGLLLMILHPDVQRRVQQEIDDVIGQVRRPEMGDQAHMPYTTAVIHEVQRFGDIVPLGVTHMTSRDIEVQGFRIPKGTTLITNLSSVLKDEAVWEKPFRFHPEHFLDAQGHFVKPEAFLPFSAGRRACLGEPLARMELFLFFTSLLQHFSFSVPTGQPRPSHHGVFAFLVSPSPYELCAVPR", "assay": "qHTS Assay for Inhibitors and Substrates of Cytochrome P450 2D6 (AID 891);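 note: luciferin methyl ether substrate demethylated by CYP2D6 with NADPH regeneration; nearly all actives have a fitted effect of over 60% in size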", "procedure,_shortened": "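Luminescent read-out of luciferin formed by 5 nM human CYP2D6 demethylating 30 uM Luciferin-ME EGE (Km level) over 60 min at room temperature after NADPH regeneration addition. Data normalized to full inhibition by 1.43 uM quinidine.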"}, "[3]": {"target": "Cytochrome P450 2C19 (Homo sapiens) (UniProt P33261)", "sequence (P33261 whole entry, looked up)": "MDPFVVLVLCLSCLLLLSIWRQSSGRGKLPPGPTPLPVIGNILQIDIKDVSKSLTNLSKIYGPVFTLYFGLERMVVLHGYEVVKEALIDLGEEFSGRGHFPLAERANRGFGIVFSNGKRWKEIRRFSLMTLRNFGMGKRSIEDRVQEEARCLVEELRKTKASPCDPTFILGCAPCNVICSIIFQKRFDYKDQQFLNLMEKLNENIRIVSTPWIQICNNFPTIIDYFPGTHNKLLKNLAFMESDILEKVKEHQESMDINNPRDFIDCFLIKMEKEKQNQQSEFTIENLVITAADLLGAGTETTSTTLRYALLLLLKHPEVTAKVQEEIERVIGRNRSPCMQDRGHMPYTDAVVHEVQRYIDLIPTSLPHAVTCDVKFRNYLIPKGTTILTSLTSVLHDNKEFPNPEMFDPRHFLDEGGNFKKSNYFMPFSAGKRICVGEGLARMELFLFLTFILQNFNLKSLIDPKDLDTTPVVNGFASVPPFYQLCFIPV", "assay": "qHTS Assay for Inhibitors and Substrates of Cytochrome P450 2C19 (AID 899); note: nearly all actives have a fitted effect of over 60% in size; note: potency is the fitted concentration of half-maximal effect", "procedure,_shortened": "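Luminescence readout of luciferin formed from 10uM Luciferin-H EGE (KM level) by 5 nM CYP2C19 in 50mM KPO4. 60 min NADPH-driven reaction at 37C after 10 min compound preincubation; data scaled to 57uM ketoconazole inhibition.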"}, "[4]": {"assay": "Confirmation and Secondary Assay for Modulators of Hemoglobin Beta Chain Splicing at IVS2 654 locus (AID 910);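 note: HeLa cells stably carrying EGFP split by mutant beta-globin IVS2-654 intron; per-well total GFP intensity by laser scanning cytometry after 2-day treatment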", "procedure,_shortened": "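Readout: per-well total peak green fluorescence (488 nm ex, 500–520 nm em) from objects 5–250 µm, reflecting correct splicing of an EGFP-654 reporter. Compounds were applied for 2 days at 37 °C to overnight-plated HeLa EGFP-654 cells; controls were DMSO and 500 nM IVS2-654 PNA.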"}, "[5]": {"assay": "Confirmation and Secondary Assay for Modulators of Hemoglobin Beta Chain Splicing at IVS2 705 locus (AID 930);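 note: HeLa cells stably expressing the EGFP-705 splicing reporter; GFP fluorescence per well restored by corrected splicing of the IVS2-705 intron in EGFP; series mostly up to about 46 µM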", "procedure,_shortened": "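Per-well GFP, captured at 1 x 8 µm resolution with 488 nm excitation, served as the read-out for HeLa EGFP-705 cells incubated 2 days with test compound versus DMSO.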"}, "[6]": {"assay": "qHTS Assay for Identification of Small Molecule Agonists for Hypoxia Response Element Signaling Pathway (AID 914; active = well fitted activation curve with a large enough effect in the signal ratio, with a control signal flat, not every such curve was filed as active; the % refers to the signal ratio)", "conditions": "ME-180 HRE-bla reporter, beta-lactamase ratio, CoCl2, 17 h; stronger effect = higher value", "procedure,_shortened": "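In Opti-MEM containing 0.5% dialyzed FBS and 10 mM HEPES, ME-180 HRE-bla cells received a compound titration and EC50 CoCl2. They were incubated 17 hours, then CCF4-loaded 2.5 hours at room temperature before ratio reading.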"}},
  "note": "Several values for one entry are separate records, joined by “and”; a condition that tells them apart may be missing. Equal entries are not always repeated. A number with no mark means an inactive call. Records with an inconclusive call do not appear. Entries that show only a call come without a potency. Activity calls are given as the source filed them. Unless noted, calls come from the whole dose curve; as a rule, active = well fitted curve in the direction sought with a large enough effect; inconclusive = small, poorly fitted or top-dose-only effect, or another doubt; inactive = no such curve, though single readings can be large; an effect the other way counts as inactive or inconclusive.",
  "data": [
    {"smiles": "COc1ccc(O[C@H]2C=C[C@@H](c3ccccc3)O[C@H]2CO/N=C(/C)CCC(=O)OC[C@@H]2O[C@H](C#Cc3ccccc3)C=C[C@@H]2Oc2ccc(C)cc2)cc1", "values": [
      {"measurement": "activity change, positive = activation", "setting": "[1]", "value": "-52.7% [at 11.4 µM]"}
    ]},
    {"smiles": "FC(F)(F)c1ccc(CN2C[C@@H]3C(c4ccc(C(F)(F)F)cc4)C4(c5ccccc5)CC3(C4)[C@H]2c2ccccc2)cc1", "note": "(stereo partly drawn)", "values": [
      {"measurement": "Potency", "setting": "[1]", "value": "inactive"}
    ]},
    {"smiles": "COC(=O)C/C=C/C(C)C(OCc1cccc(-c2ccccc2)c1)C1CCCCC1", "note": "(stereo not drawn)", "values": [
      {"measurement": "activity change, positive = activation", "setting": "[1]", "value": "-35.3% [at 11.4 µM]"},
      {"measurement": "Potency", "setting": "[2]", "value": "inactive"}
    ]},
    {"smiles": "CC(=O)OC[C@@H]1O[C@@H](O/N=C2/C[C@@H](O)[C@@H](O)[C@@H]3[C@@H]4C(=O)N(c5cccc(Oc6ccccc6)c5)C(=O)[C@H]4CC[C@H]23)[C@H](OC(C)=O)[C@H](OC(C)=O)[C@@H]1OC(C)=O", "values": [
      {"measurement": "activity change, positive = activation", "setting": "[1]", "value": "-36.6% [at 11.4 µM]"},
      {"measurement": "Potency", "setting": "[3]", "value": "inactive"}
    ]},
    {"smiles": "O=C1[C@@H]2[C@H]3[C@H](O)[C@H](O)C/C(=N/OC[C@@H](O)COCc4ccco4)[C@@H]3CC[C@H]2C(=O)N1c1ccc(F)cc1F", "values": [
      {"measurement": "activity change, positive = activation", "setting": "[1]", "value": "-48.8% [at 11.4 µM]"},
      {"measurement": "Potency", "setting": "[3]", "value": "inactive"}
    ]},
    {"smiles": "COC(=O)CC1[C@@]2(C)C[C@@]34OC5(C)OC6(CC[C@@]7(C)C(c8ccoc8)OC(=O)C(C(C)=O)C7[C@]6(O5)C(O)[C@@]3(O)C2O)[C@]14C", "note": "(stereo partly drawn)", "values": [
      {"measurement": "Potency", "setting": "[1]", "value": "inactive"},
      {"measurement": "outcome", "setting": "[4]", "value": "inactive"},
      {"measurement": "outcome", "setting": "[5]", "value": "inactive"}
    ]},
    {"smiles": "COc1ccc(COC(=O)N/N=C2/C[C@@H](O)[C@@H](O)[C@@H]3[C@@H]4C(=O)N(c5cccc(Oc6ccccc6)c5)C(=O)[C@H]4CC[C@@H]23)cc1", "values": [
      {"measurement": "activity change, positive = activation", "setting": "[1]", "value": "-30.5% [at 11.4 µM]"},
      {"measurement": "activation", "setting": "[6]", "value": -7.26, "unit": "%"}
    ]},
    {"smiles": "C[C@@H]1/C=C\\CC(=O)OC[C@H](C)C(=O)N[C@@H](Cc2ccccc2)C(=O)OC1", "values": [
      {"measurement": "activity change, positive = activation", "setting": "[1]", "value": "-37.2% [at 11.4 µM]"},
      {"measurement": "Potency", "setting": "[2]", "value": "inactive"},
      {"measurement": "Potency", "setting": "[3]", "value": "inactive"}
    ]},
    {"smiles": "C/C(CCN1CCc2nc(-c3ccccc3)c(-c3ccccc3)cc2C1)=N\\O[C@@H](C)c1cc(-c2c(C)cc(C)cc2C)no1", "values": [
      {"measurement": "activity change, positive = activation", "setting": "[1]", "value": "-63.5% [at 11.4 µM]"},
      {"measurement": "activation", "setting": "[6]", "value": 20.9, "unit": "%"}
    ]},
    {"smiles": "CCOC(=O)OCC1OC(C#Cc2ccc(Br)cc2)C=CC1OC(=O)OCC", "note": "(stereo not drawn)", "values": [
      {"measurement": "activity change, positive = activation", "setting": "[1]", "value": "-52.5% [at 11.4 µM]"},
      {"measurement": "Potency", "setting": "[2]", "value": "inactive"},
      {"measurement": "Potency", "setting": "[3]", "value": "inactive"}
    ]},
    {"smiles": "C/C=C/OC(=O)NC(c1ccccc1)[C@]1(C(C)=O)CCCC1=O", "note": "(stereo partly drawn)", "values": [
      {"measurement": "activity change, positive = activation", "setting": "[1]", "value": "-53.9% [at 11.4 µM]"},
      {"measurement": "Potency", "setting": "[2]", "value": "inactive"},
      {"measurement": "Potency", "setting": "[3]", "value": "0.199 µM (active)"}
    ]},
    {"smiles": "COc1ccccc1/C=C/C1=CC2(C)CC1(C)C(c1ccccc1OC)CC2=O", "note": "(stereo not drawn)", "values": [
      {"measurement": "activity change, positive = activation", "setting": "[1]", "value": "-56.9% [at 11.4 µM]"},
      {"measurement": "Potency", "setting": "[2]", "value": "inactive"},
      {"measurement": "Potency", "setting": "[3]", "value": "3.16 µM (active)"}
    ]},
    {"smiles": "CCC1CN2CCc3cc(OC)c(OC)cc3C2CC1CC1NCCc2cc(OC)c(OC)cc21", "note": "(stereo not drawn)", "values": [
      {"measurement": "Potency", "setting": "[1]", "value": "inactive"},
      {"measurement": "outcome", "setting": "[4]", "value": "inactive"},
      {"measurement": "outcome", "setting": "[5]", "value": "inactive"}
    ]},
    {"smiles": "C/C(CCN1CCc2nc(-c3ccccc3)c(-c3ccccc3)cc2C1)=N\\OC[C@@H](C)[C@H](OCc1ccccc1)C(C)C", "values": [
      {"measurement": "activity change, positive = activation", "setting": "[1]", "value": "-51.7% [at 11.4 µM]"},
      {"measurement": "Potency", "setting": "[3]", "value": "1.58 µM (active)"}
    ]},
    {"smiles": "COc1cc(OC)c2c(=O)c(-c3ccccc3)c(C)oc2c1OC", "values": [
      {"measurement": "Potency", "setting": "[1]", "value": "inactive"},
      {"measurement": "outcome", "setting": "[4]", "value": "inactive"},
      {"measurement": "outcome", "setting": "[5]", "value": "inactive"}
    ]},
    {"smiles": "CCC12C=C(/C=C/c3ccccc3)C(CC)(C1)C(c1ccccc1)CC2=O", "note": "(stereo not drawn)", "values": [
      {"measurement": "activity change, positive = activation", "setting": "[1]", "value": "-32.8% [at 11.4 µM]"},
      {"measurement": "Potency", "setting": "[2]", "value": "inactive"},
      {"measurement": "Potency", "setting": "[3]", "value": "5.01 µM (active)"}
    ]},
    {"smiles": "COC1(C#CC2C=CC(OC(C)=O)C(COC(C)=O)O2)CCCCC1", "note": "(stereo not drawn)", "values": [
      {"measurement": "activity change, positive = activation", "setting": "[1]", "value": "-43% [at 11.4 µM]"},
      {"measurement": "Potency", "setting": "[2]", "value": "inactive"},
      {"measurement": "Potency", "setting": "[3]", "value": "inactive"}
    ]},
    {"smiles": "O=C1[C@@H]2[C@H]3[C@H](O)[C@H](O)C/C(=N/OC[C@@H](O)COCc4ccco4)[C@H]3CC[C@H]2C(=O)N1c1ccc(F)cc1F", "values": [
      {"measurement": "activity change, positive = activation", "setting": "[1]", "value": "-44.4% [at 11.4 µM]"},
      {"measurement": "Potency", "setting": "[3]", "value": "inactive"}
    ]},
    {"smiles": "C=CCc1cccc(C2C(C)CCC3C(=O)N4C(CCC(C)C4c4cccc(CC=C)c4)C(=O)N32)c1", "note": "(stereo not drawn)", "values": [
      {"measurement": "activity change, positive = activation", "setting": "[1]", "value": "-58.4% [at 11.4 µM]"},
      {"measurement": "Potency", "setting": "[3]", "value": "inactive"}
    ]},
    {"smiles": "C[C@@H]1O[C@H]2C3=C(C(=O)[C@H]4O[C@@H]4[C@H]3O)[C@@H]1[C@@H]1[C@@H](C)OC=C3[C@H](O)[C@H]4O[C@@H]4/C(=N\\OCc4ccccc4)[C@]312", "values": [
      {"measurement": "activity change, positive = activation", "setting": "[1]", "value": "-31.8% [at 11.4 µM]"},
      {"measurement": "Potency", "setting": "[3]", "value": "0.631 µM (active)"}
    ]},
    {"smiles": "COc1ccc(OC2C(O)COC2/C=C/c2ccccc2)cc1", "note": "(stereo not drawn)", "values": [
      {"measurement": "activity change, positive = activation", "setting": "[1]", "value": "-47.5% [at 11.4 µM] and -40.4% [at 11.4 µM]"},
      {"measurement": "Potency", "setting": "[2]", "value": "inactive"},
      {"measurement": "Potency", "setting": "[3]", "value": "2 µM (active)"}
    ]},
    {"smiles": "COc1c(CC(=O)c2cc3c(cc2O)OC(C)(C)C(O)C3)ccc2c1C=CC(C)(C)O2", "note": "(stereo not drawn)", "values": [
      {"measurement": "Potency", "setting": "[1]", "value": "inactive"},
      {"measurement": "outcome", "setting": "[4]", "value": "inactive"},
      {"measurement": "outcome", "setting": "[5]", "value": "inactive"}
    ]}
  ]
}
